# TGFb SMAD3 inh: blocks TGF-b signaling; actives 1.2% (n = 410,000); HepG2 CAGA-GFP TGF-b/SMAD3 reporter, GFP fluorescence, 18 h; TGF-beta stimulated, 500 pg/mL final; Potency, µM (doses to about 46.1 µM), for the others: at the highest dose activity, negative = inhibition, hits mostly inhibitors; also: % is scaled to controls: 0 for no effect and ±100 for the full control effect; nearly all actives have a fitted effect of over 65% in size
#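 GFP signal (ex488/em500-530) from TGF-beta-stimulated HEPG2 CAGA-GFP cells, 500 pg/mL final, 18 h at 37 degrees C in DMEM plus 1% FBS, normalized to unstimulated and DMSO-stimulated controls.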
# ATXN2 expr inh: ATXN2 expression inhibition. HEK-293 ATXN2-luciferase reporter, luminescence, 24 h. Potency, µM (top dose mostly 57 µM), inactives show top-dose activity change, negative = inhibition, most hits filed as inhibitors. actives 0.72% (n = 360,000). AID 1745845; also: % is scaled to controls: 0 for no effect and ±100 for the full control effect; nearly all actives have a fitted effect of over 55% in size
#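 qHTS (up to 57 uM final) was run with 24 h compound exposure of reporter cells at 37 °C. Each well was multiplexed: SteadyGlo luminescence measured ATXN2-luciferase expression after a fluorogenic Gly-Phe-AFC viability readout (25 uM final).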
# S2 tox: viability counter-screen for ATXN expression inhibitors | S2 cells (HEK-293 line with an ATXN2-luciferase reporter) viability, CellTiter-Fluor protease fluorescence, 24 h | Potency, µM (top dose mostly 56.7 µM), actives largely listed as cytotoxic | actives 0.49% (n = 400,000) | AID 651635; also: nearly all actives have a fitted effect of over 40% in size
# HepG2 viability: counter-screen for TGF-b inhibitors: cytotoxicity in HepG2 cells; HepG2 CAGA-GFP viability, ATP luminescence, 18 h; actives 0.76% (n = 410,000); Potency, µM (top dose mostly 46.1 µM), for inactives: top-dose activity change, negative = cytotoxicity, actives largely listed as cytotoxic
#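 CellTiter-Glo luminescence gave cytotoxicity after 18 hours at 37 degrees C. The cells were HepG2 CAGA-GFP in 1% FBS DMEM, stimulated with 500 pg/mL TGF-beta after compound addition. %Activity was normalised to no-cell wells (complete cell-killing) and DMSO (no toxicity), and curves were fitted and classified.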
# VP16 counter: counter-screen for ROR gamma inhibitors: Gal4-VP16 reporter | Drosophila S2 Gal4-VP16 UAS-luciferase, luminescence, 20 h | AID 2546 | Potency, µM (top dose mostly 53.6 µM), for the others: at the highest dose activity, negative = inhibition, hits mostly inhibitors | actives 3.5% (n = 310,000);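 also: Gal4-VP16 expression switched on by copper sulfate through the metallothionein promoter; % is scaled to controls: 0 for no effect and ±100 for the full control effect; nearly all actives have a fitted effect of over 50% in size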
# RORg inh: inhibitors of mouse ROR gamma transcriptional activity; actives 5.4% (n = 310,000); AID 2551; Drosophila S2 Gal4-RORgamma UAS-luciferase reporter, 20 h; P51450; Potency, µM (series often up to 53.6 µM), for inactives: at the highest dose activity change, negative = inhibition, most hits filed as inhibitors; also: % is scaled to controls: 0 for no effect and ±100 for the full control effect; nearly all actives have a fitted effect of over 60% in size
# Target sequence (P51450 whole entry, looked up, the tested form may be a part): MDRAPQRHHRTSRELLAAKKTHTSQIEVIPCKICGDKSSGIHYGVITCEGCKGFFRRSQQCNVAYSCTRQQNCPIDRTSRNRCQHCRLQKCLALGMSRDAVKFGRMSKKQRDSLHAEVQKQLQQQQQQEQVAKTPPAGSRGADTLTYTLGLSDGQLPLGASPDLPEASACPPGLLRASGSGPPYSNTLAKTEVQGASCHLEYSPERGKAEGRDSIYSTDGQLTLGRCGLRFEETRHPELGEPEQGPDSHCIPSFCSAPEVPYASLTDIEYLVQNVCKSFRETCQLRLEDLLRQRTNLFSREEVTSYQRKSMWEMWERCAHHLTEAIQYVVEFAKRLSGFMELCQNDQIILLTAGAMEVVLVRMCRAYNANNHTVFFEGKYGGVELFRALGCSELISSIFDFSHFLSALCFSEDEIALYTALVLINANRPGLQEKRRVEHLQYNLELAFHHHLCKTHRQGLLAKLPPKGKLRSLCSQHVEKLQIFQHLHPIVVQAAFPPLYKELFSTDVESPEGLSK
#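 Luciferase reporter read in Schneider cells carrying Gal4-RORγ (mouse) and UAS-Photinus luciferase; cells given compound 1 h before 700 uM copper sulfate induction, then incubated 20 h at ambient temperature.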
# The depositor's hits bear a star; i = inactive; ? = inconclusive; nt = no result given. This is a sample that favours compounds with a hit; in the whole collection about 6.3% have one here. Calls follow the shape of the dose curve; as a rule, active = well fitted curve in the direction sought with a large enough effect; inconclusive = small, poorly fitted or top-dose-only effect, or another doubt; inactive = no such curve, though single readings can be large; an effect the other way counts as inactive or inconclusive. Potency is read from the fitted curve at half-maximal effect.
SMILES,TGFb SMAD3 inh,ATXN2 expr inh,S2 tox,HepG2 viability,VP16 counter,RORg inh
O=C(NCCc1ccc(Cl)cc1)C1CCC(CNc2nc(=S)[nH]c3ccccc23)CC1 (stereo not drawn),-19.9%,-35.9%,i,-39.0%,?,11.2µM*
O=[N+]([O-])c1ccccc1/C=C1\C=Cc2ccccc21,-1.0%,nt,nt,-41.6%,nt,nt
Cc1cccc(Nc2nc(N)nc(CCl)n2)c1C,14.1µM*,1µM*,?,-54.4%,?,?
COc1ccccc1NC(=O)c1cnc(SCC(=O)NCCc2ccccc2)n(C)c1=O,22.6%,8.8%,?,-5.6%,nt,nt
COC(=O)c1cc(=O)nc(NN=Cc2ccc(C)cc2)s1,-0.6%,10.9%,i,-10.1%,nt,nt
Oc1c(C(c2ccccn2)N2CCC(Cc3ccccc3)CC2)cc(Cl)c2cccnc12 (stereo not drawn),15.8µM*,?,nt,-47.6%,?,?
COc1ccc(CCn2c(-c3ccncc3)n[nH]c2=S)cc1OC,5.1%,-0.8%,i,17.0%,9.2%,-15.4%
Cc1cc(C)c2c(=O)n3c(nc2c1)C(Cc1ccccc1)NC(=O)c1cccnc1-3 (stereo not drawn),?,-34.7%,10µM*,-29.4%,nt,nt
CCO[Si](CCCN)(OCC)OCC,nt,nt,nt,nt,-19.3%,-6.7%
COc1ccccc1NC(=O)Nc1nc(C(N)Cc2ccc(C(F)(F)F)cc2)cs1 (stereo not drawn),?,-0.7%,nt,20µM*,nt,nt
Cc1ccc(S(=O)(=O)NNC(=S)Nc2c(Cl)cccc2Cl)cc1,-5.3%,16.5%,i,-57.0%,?,10µM*
COc1ccc2cc([S+]([O-])Cc3ncc(C)c(OC)c3C)nc2c1,nt,20.6%,nt,nt,nt,nt
CCOC(=O)N1CCC(NCCNC(=O)c2cccc(F)c2)CC1,8.1%,13.2%,i,8.1%,nt,nt
Cc1ccc2nc(N(CCCN(C)C)C(=O)c3cc(-c4cccs4)nc4ccccc34)sc2c1,15.8µM*,?,31.6µM*,11.2µM*,?,14.1µM*
Cc1c(C(=O)Nc2ccncc2)sc2nc(-c3ccccc3)cn12,?,-21.8%,i,-22.7%,?,-14.4%
O=c1ccc2nc3ccccc3sc-2c1,20µM*,?,25.1µM*,25.1µM*,nt,nt
CCCCCc1cc(=O)oc2c(C(CCN3CCCC3)c3ccc4c(c3)OCO4)c(OC)cc(OC)c12 (stereo not drawn),?,nt,nt,-97.5%,?,?
O=c1[nH]c(CN2CCN(S(=O)(=O)c3ccccc3C(F)(F)F)CC2)nc2sc3c(c12)CCCC3,2.9%,-22.5%,i,-1.3%,-17.3%,39.8%
Cc1cccc(Cc2cnc(N3C(=N)SC(C)C3=O)s2)c1 (stereo not drawn),?,-20.3%,?,-45.1%,1.12µM*,0.355µM*
Cc1cccc(C)c1NC(=O)N1CCN(c2nc3ccccc3s2)CC1,-7.1%,-25.3%,i,-18.5%,-1.2%,?
COc1ccc(NC(=O)CSC2=Nc3ccccc3C3=NC(CCC(=O)NCc4cccs4)C(=O)N23)cc1 (stereo not drawn),-8.1%,nt,nt,-17.1%,nt,nt
CCC[C@@H](CN[C@@H](CNC)C(C)C)NCCCCc1ccccc1,?,?,?,15.8µM*,0.1%,-19.1%
CCC(=O)OC1=CN(Cc2ccccc2)S(=O)(=O)c2ccccc21,-10.0%,1.2%,i,4.4%,nt,nt
CCCCn1nnnc1C1(C)CCC(=O)N1CCOC (stereo not drawn),nt,8.3%,i,nt,nt,nt
COc1cccc(OCCCn2cc(/C=C3/C(=N)N4C=C(C)SC4=NC3=O)c3ccccc32)c1,0.0%,-9.8%,i,-7.2%,1.41µM*,2.24µM*
